Assay outcomes as filed in PubChem BioAssay.
In the library only some 4.1% were active in any assay of this set; here they are far more common.
DAX1 inh-1: blocks DAX1 repression of SF-1 activated StAR promoter; HEK293T StAR-luciferase reporter, SF-1/DAX-1 repression relief; inhibition, % at 6.8 µM; hit rate 1.1% among 370,000; AID 652010;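 active means inhibition above the mean over all tested compounds plus 3 SD, cut at about 3.6% in these data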;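 further: 0% = DAX-1 cells with DMSO and 100% = cells lacking DAX-1 with DMSO; higher inhibition means more luminescence from relief of DAX-1 repression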
DAX1 inh-2: NR0B1 (DAX1) inhibition; P51843; HEK293 Gal4-DAX1 luciferase reporter, luminescence; inhibition, % at 6.75 µM; hit rate 0.99% among 340,000;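 active means inhibition above the mean over all tested compounds plus 3 SD, cut at about 4.2% in these data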;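 further: 0% = DAX1-transfected cells with DMSO and 100% = empty-vector control cells with DMSO; inhibition shows as a rise in luminescence from relieved DAX1 repression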
Target sequence (P51843 207-470 limits assumed): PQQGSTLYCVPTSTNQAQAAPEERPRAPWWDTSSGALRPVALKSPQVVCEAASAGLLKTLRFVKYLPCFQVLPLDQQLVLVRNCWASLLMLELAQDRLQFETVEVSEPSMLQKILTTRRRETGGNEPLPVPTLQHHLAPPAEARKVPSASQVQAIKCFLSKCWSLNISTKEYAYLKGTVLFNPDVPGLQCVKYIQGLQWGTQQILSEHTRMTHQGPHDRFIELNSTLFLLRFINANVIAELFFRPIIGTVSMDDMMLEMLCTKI
hcDAF-12 act: H. contortus DAF-12 activation, primary screen | HEK293 hcDAF-12 lit1-tk-luc reporter, luminescence; 0% DMSO, 100% Δ7-dafachronic acid | activation, % at 6.8 µM | hit rate 1.4% among 370,000 | AID 652067;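 active means activation above the mean of all tested compounds plus 3 SD, cut at about 5.5% in these data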;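 further: 100% = response to 3 µM Δ7-dafachronic acid high control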
hgDAF-12 ag: hgDAF-12 agonism, primary luciferase screen; activation, % at 6.8 µM; hit rate 1.8% among 370,000; HEK293 GAL4-hgDAF12 UAS-luciferase reporter, agonist luminescence; normalized to butyrate control; AID 687014;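 active means activation above a cutoff set at the mean of all screened compounds plus 3 SD, cut at about 10% in these data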;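 further: 0% = DMSO wells and 100% = sodium butyrate wells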
ssDAF-12 act: S. stercoralis DAF-12 activation, primary screen; hit rate 1% among 370,000; HEK293 ssDAF-12/GRIP1 lit1-tk-luc reporter, luminescence; % of 3 µM dafachronic acid response; activation, % at 6.8 µM; AID 652126;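 active means activation above the mean over all tested compounds plus 3 SD, cut at about 0.9% in these data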;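 further: 0% = DMSO-only wells and 100% = 3 µM delta7-dafachronic acid wells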
Starred values were filed as active, the others as inactive; . = no result given.

SMILES | DAX1 inh-1 | DAX1 inh-2 | hcDAF-12 act | hgDAF-12 ag | ssDAF-12 act
N#Cc1cccc(C(=O)N2CCC(Oc3cccnc3)CC2)c1 | -1 | . | -1 | 4 | -1
Cc1ccccc1C(=O)NC1CCN(Cc2nnnn2CCc2ccccc2)CC1 | 0 | -1 | 0 | 2 | -1
COc1ccc(NC(=O)c2sc(SCc3ccccc3)nc2N)cc1 | 0 | 0 | -1 | 0 | -1
COc1ccc2nc(-c3ccccn3)[nH]c2c1 | 2 | 2 | 5 | 12* | 0
COc1ccc(C(=O)Nc2ccc(S(=O)(=O)Nc3cc(C)nc(C)n3)cc2)cc1OC | 3 | 1 | -2 | 0 | -2
CCC[C@H]1[C@@H](OC(=O)NC2CCC2)CC[C@@]23CCCN2C(=O)CCC[C@@H]13 | . | . | 0 | 0 | -1
FC(F)(F)c1cccc(Cn2ccc3ccc(-c4ccc5ccn(Cc6cccc(C(F)(F)F)c6)c5c4)cc32)c1 | -1 | . | -2 | 3 | -1
CC1=NN(c2nc(-c3ccc(C)cc3)cs2)C(=O)C1N=Nc1ccc2ccccc2c1 (stereo unspecified) | 0 | 0 | 5.7* | 5 | 0
CCOC(=O)C1=C(C)C(c2ccccc2O)NC(=O)N1 (stereo unspecified) | 0 | 6.0* | -2 | 0 | -1
O=C(N/N=C\c1cccc(OC(=O)c2ccco2)c1)c1ccc2c(c1)OCO2 | 3 | 0 | 2 | 12* | 0
Cc1cc2ncc(-c3ccc(Cl)cc3)cn2n1 | 3.7* | 2 | 2 | 11* | -1
OC[C@H]1CC[C@@H]2O[C@H](CCc3ccc(-c4ccc(F)cc4)cc3)[C@H](n3cc(C4CC4)nn3)C[C@@H]2O1 | 0 | . | 2 | 1 | -2
N#CCC[C@H]1CC[C@]2(CCCN(Cc3ccccc3)C2)O1 | 1 | . | 1 | 2 | -1
CCOc1cc(/C=C2\CCCC(C(=O)C(F)(F)F)=C2O)ccc1O | 3.7* | 1 | -1 | 7 | -1
Cc1ncoc1C(=O)Nc1ncc([N+](=O)[O-])s1 | 3 | 0 | 3 | 12* | -1
COC(=O)[C@]12C[C@H](CC(=O)NCc3ccc(C)o3)C(=O)N(Cc3ccc4c(c3)OCO4)C1=C[C@H](C(C)C)O[C@@H]2C1CC1 | -2 | . | -2 | -2 | -2
Clc1nn2cnnc2c2ccccc12 | 0 | 6.2* | -2 | -3 | -1
O=C(O)c1ccccc1SC1CC(=O)N(c2ccccc2)C1=O (stereo unspecified) | 0 | 1 | 6.0* | 2 | -1
Cc1ccsc1C(=O)OCc1nnc(-c2ccccc2)o1 | 4.0* | 2 | 1 | 2 | -1
Cc1c(C(=O)N2CCc3ccccc32)oc2c1C(=O)CC(C)(C)C2 | 4.0* | 3 | 4 | 8 | 1
Cc1cc2ccccc2n1CCNC(=O)c1ccccc1 | 1 | -1 | 4 | 1 | 0
NC(=O)c1ncn([C@@H]2O[C@H](C(=O)N[C@H](Cc3ccccc3)C(=O)N3CCN(c4ccc(Cl)cn4)CC3)[C@@H](O)[C@H]2O)n1 | 1 | . | 0 | 0 | -1
COc1ccc2[nH]c(=O)c(CNc3ccccc3C)cc2c1 | 1 | 2 | 3 | 7 | 1.4*
O=C(N/N=C1\CCCCc2ccccc21)c1ccccn1 | 3 | 1 | 1 | 12* | 1
CC(=O)c1ccc(OCCn2c(SCC(=O)O)nc3ccccc32)cc1 | 0 | 2 | 6.4* | 9 | 0
O=C(N/N=C/c1ccc2c(c1)OCO2)c1ccc2c(c1)OCO2 | 4.0* | 1 | 4 | 5 | 0
O=C(O)CCCCCNC(=O)C(=O)C1C(=O)Nc2ccccc21 (stereo unspecified) | 0 | 0 | 4 | 0 | 1
CC(C)CCCCCCCCc1cccc(O)c1C(=O)O | 0 | . | -2 | -2 | -1
CCCC[C@H]1C2CC(OC(=O)Nc3ccccc3Cl)C(C2)[C@H]2CCCCN21 (stereo partly specified) | 0 | . | -2 | -5 | -1
CCn1cc(Br)c(C(=O)Nc2nccs2)n1 | 0 | 0 | 6.0* | 11* | 0
